Experimental data published in ChEMBL document CHEMBL2218924, “A broad activity screen in support of a chemogenomic map for kinase signalling research and drug discovery” (Biochem J, 2013).

Assays:
[1] = molecular target: T1, Ephrin type-B receptor 1 (Homo sapiens) (UniProt P54762); conditions: at 10 µM
T1 sequence (whole entry): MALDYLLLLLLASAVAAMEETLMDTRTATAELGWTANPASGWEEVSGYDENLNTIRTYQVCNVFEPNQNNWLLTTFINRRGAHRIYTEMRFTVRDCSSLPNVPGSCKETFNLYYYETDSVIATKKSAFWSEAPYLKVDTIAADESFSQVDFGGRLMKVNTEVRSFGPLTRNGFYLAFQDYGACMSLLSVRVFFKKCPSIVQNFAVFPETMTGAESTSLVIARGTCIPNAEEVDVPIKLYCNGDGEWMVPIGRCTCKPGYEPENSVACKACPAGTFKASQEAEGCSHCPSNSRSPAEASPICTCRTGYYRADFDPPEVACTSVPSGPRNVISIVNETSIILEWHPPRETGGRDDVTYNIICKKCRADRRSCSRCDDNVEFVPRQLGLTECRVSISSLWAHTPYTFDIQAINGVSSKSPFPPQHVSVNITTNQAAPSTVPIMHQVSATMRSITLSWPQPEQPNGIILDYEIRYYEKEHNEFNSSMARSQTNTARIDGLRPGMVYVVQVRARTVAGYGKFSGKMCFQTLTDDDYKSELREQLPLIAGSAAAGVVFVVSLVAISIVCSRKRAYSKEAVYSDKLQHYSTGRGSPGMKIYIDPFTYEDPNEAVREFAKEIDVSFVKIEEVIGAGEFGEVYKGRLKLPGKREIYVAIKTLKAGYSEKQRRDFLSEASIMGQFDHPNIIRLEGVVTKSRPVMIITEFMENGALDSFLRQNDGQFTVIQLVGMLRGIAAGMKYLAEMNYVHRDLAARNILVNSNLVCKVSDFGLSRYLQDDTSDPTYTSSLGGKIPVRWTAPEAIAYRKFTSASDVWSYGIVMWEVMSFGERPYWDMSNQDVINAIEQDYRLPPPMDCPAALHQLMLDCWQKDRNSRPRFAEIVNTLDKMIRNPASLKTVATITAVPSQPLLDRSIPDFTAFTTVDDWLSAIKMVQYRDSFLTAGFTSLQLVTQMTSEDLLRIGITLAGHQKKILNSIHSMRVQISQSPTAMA

[2] = molecular target: T2, Ephrin type-B receptor 2 (Homo sapiens) (UniProt P29323); conditions: at 1 µM
T2 sequence (whole entry): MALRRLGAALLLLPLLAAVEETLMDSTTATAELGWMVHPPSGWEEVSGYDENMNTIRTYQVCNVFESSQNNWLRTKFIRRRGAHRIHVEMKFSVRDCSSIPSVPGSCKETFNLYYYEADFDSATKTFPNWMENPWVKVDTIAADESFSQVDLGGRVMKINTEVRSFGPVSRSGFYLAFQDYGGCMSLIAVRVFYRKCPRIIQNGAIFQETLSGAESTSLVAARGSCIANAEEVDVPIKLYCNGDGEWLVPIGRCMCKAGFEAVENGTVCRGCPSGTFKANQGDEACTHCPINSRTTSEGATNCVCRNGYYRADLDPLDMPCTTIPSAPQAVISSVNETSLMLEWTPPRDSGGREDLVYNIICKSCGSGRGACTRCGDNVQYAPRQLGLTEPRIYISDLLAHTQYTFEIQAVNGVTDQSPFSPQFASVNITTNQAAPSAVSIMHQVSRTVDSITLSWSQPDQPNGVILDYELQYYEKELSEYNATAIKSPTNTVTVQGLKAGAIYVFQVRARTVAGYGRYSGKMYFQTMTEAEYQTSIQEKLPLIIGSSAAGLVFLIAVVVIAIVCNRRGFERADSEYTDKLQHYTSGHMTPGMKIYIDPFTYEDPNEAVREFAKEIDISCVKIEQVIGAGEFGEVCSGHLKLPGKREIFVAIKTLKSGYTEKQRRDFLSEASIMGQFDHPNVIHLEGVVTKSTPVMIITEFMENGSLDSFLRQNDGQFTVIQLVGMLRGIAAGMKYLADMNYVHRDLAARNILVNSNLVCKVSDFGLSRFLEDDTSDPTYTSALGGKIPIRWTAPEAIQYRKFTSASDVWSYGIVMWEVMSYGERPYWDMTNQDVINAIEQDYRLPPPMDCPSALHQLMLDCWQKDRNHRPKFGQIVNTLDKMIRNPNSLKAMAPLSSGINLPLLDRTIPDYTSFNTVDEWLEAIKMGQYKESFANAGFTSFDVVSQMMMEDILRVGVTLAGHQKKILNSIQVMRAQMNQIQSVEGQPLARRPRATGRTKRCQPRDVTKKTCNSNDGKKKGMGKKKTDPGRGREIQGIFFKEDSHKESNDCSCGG

[3] = molecular target: T2, Ephrin type-B receptor 2 (Homo sapiens); conditions: at 10 µM
[4] = molecular target: T3, Ephrin type-B receptor 3 (Homo sapiens) (UniProt P54753); conditions: at 1 µM
T3 sequence (whole entry): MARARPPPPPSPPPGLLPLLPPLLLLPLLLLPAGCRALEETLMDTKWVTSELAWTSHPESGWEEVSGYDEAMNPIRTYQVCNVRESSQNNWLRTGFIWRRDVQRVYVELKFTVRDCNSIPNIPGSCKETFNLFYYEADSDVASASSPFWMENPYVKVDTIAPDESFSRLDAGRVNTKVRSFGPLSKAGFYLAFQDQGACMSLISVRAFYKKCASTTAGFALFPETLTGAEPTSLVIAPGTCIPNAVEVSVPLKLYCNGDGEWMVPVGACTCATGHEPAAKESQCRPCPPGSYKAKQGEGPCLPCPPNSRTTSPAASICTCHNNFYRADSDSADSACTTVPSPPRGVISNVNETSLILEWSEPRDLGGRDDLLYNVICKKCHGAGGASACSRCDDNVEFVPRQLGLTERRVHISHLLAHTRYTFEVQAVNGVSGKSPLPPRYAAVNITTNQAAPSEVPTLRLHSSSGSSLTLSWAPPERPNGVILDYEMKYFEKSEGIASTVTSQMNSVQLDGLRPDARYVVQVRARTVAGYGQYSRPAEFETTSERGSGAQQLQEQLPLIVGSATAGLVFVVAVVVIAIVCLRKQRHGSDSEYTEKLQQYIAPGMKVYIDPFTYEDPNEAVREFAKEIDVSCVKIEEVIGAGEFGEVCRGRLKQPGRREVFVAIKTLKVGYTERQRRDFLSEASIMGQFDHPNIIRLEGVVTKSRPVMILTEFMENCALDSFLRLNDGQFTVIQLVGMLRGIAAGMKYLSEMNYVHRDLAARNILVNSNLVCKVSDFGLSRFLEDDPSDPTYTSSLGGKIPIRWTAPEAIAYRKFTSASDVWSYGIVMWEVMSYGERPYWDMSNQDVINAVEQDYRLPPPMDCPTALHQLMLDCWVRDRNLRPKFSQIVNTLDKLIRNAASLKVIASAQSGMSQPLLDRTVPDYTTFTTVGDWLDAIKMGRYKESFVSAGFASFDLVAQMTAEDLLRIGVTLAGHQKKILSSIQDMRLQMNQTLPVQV

[5] = molecular target: T3, Ephrin type-B receptor 3 (Homo sapiens); conditions: at 10 µM
[6] = molecular target: T4, Ephrin type-B receptor 4 (Homo sapiens) (UniProt P54760); conditions: at 1 µM
T4 sequence (whole entry): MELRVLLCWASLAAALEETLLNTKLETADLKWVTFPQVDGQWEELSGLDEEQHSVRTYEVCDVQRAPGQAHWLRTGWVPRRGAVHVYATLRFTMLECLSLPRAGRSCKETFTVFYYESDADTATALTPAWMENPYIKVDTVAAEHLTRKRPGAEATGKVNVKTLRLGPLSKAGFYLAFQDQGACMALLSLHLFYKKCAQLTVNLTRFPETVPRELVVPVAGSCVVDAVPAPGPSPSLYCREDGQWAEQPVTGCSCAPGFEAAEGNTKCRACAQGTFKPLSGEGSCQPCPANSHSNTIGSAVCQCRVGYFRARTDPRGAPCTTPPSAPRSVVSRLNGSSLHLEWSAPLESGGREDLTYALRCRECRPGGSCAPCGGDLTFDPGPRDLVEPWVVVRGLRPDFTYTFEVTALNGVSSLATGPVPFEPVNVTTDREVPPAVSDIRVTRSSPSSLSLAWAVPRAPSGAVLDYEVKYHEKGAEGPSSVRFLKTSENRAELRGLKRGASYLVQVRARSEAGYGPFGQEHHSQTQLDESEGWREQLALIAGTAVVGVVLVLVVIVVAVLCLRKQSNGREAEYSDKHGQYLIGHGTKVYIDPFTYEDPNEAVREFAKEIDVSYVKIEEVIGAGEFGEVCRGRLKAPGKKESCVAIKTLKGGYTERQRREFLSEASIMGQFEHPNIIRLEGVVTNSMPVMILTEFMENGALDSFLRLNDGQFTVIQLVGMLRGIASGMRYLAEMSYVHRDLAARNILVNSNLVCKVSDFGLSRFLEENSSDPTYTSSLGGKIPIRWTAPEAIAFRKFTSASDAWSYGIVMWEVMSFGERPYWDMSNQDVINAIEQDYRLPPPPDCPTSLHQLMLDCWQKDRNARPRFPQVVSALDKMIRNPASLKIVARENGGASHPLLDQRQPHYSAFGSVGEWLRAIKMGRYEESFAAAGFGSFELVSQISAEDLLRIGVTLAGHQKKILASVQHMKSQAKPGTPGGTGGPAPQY

[7] = molecular target: T4, Ephrin type-B receptor 4 (Homo sapiens); conditions: at 10 µM
[8] = molecular target: Receptor tyrosine-protein kinase erbB-4 (Homo sapiens) (UniProt Q15303); conditions: at 1 µM
[9] = molecular target: Receptor tyrosine-protein kinase erbB-4 (Homo sapiens) (UniProt Q15303); conditions: at 10 µM
[10] = molecular target: Focal adhesion kinase 1 (Homo sapiens) (UniProt Q05397); conditions: at 1 µM
Sequence of Focal adhesion kinase 1 (Homo sapiens) (Q05397 2-1052 limits assumed): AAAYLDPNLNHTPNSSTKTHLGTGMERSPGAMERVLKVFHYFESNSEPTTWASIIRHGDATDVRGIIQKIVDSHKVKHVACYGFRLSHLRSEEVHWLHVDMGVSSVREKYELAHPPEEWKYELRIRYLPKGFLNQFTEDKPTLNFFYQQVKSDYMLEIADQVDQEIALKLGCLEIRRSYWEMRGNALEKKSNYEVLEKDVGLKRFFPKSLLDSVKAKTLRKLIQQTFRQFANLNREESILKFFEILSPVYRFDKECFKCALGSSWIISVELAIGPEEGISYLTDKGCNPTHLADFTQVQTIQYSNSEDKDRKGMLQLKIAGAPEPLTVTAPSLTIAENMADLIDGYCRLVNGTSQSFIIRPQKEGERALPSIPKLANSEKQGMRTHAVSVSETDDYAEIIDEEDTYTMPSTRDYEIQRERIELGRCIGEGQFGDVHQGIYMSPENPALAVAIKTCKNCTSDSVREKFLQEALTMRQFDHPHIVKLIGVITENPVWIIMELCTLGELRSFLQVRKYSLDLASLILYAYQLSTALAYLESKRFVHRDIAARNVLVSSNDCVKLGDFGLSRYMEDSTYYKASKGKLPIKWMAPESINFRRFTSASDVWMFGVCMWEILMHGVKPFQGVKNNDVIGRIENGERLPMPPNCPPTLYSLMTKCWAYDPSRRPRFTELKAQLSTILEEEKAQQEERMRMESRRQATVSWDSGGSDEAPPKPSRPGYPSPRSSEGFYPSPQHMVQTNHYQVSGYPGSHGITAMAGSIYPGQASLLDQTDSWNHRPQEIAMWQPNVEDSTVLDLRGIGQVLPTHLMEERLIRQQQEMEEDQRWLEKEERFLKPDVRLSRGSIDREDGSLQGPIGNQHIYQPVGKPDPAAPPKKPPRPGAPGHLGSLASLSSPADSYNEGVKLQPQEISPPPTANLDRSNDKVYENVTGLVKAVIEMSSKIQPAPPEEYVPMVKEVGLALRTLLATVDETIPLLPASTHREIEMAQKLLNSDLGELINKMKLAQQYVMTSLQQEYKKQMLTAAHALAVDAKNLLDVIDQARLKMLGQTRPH

Sequence of Receptor tyrosine-protein kinase erbB-4 (Homo sapiens) (Q15303 whole entry): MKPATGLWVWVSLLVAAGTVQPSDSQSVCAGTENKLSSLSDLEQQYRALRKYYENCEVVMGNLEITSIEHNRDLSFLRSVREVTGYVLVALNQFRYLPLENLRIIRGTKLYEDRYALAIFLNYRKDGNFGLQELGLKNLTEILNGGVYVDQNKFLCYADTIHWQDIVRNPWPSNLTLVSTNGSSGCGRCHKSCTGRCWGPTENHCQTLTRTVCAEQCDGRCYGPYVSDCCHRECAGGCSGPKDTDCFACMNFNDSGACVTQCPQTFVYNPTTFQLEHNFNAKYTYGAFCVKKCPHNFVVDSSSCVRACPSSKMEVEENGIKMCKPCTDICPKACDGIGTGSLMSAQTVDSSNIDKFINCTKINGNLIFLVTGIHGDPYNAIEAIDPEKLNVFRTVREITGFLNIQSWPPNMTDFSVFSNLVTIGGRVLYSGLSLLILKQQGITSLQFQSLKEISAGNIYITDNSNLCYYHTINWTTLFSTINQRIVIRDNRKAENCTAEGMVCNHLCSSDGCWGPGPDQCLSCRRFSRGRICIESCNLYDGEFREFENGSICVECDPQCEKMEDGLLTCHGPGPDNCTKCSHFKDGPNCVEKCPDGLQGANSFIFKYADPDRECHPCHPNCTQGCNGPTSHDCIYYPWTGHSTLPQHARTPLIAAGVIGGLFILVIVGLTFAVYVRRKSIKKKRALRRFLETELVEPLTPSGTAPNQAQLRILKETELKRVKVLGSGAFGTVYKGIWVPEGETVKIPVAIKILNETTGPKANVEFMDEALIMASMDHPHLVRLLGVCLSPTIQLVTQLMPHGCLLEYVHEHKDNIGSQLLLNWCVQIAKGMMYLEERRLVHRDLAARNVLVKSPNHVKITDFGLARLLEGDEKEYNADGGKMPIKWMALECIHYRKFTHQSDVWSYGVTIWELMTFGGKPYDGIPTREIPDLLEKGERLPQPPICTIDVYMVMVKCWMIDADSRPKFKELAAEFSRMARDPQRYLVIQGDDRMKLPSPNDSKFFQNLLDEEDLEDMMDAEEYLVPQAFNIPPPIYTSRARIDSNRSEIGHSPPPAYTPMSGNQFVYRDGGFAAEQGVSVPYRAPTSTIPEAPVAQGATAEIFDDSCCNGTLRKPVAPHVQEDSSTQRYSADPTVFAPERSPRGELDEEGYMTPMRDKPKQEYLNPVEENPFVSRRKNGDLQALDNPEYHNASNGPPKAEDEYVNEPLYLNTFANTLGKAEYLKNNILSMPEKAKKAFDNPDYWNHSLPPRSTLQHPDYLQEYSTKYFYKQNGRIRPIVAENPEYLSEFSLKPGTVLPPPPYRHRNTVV

Cc1nc(-c2ccccc2)c(-c2ccncc2)o1
residual activity [1]: 55%
residual activity [2]: 36%
residual activity [3]: 31%
residual activity [4]: 126% (inactive)
residual activity [5]: 107%
residual activity [6]: 105%
residual activity [7]: 79%
residual activity [8]: 118%
residual activity [9]: 110%
residual activity [10]: 111%
